# Results reported in PubChem BioAssay.
# Values without a mark were called inactive. Active and inactive are the calls of the source.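 How the source made its calls: active means compound raises GLP1 secretion from the human gut endocrine cells, with no numeric limit stated; inactive means the rest.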
# Test: GLP1 release stimulators, primary, NCI-H716, NPC library (AID 1117341); further: reference of the scale not given here
# Settings: NCI-H716 cells, at 10 µM, active compounds read high
row,SMILES,GLP1 secretion stimulation
1,CCN(CCCCOC(=O)c1ccc(OC)c(OC)c1)C(C)Cc1ccc(OC)cc1 (configuration not stated),0.3%
2,O=C(O)CSCC(=O)NC1CCSC1=O (configuration not stated),-0.3%
3,O=C1c2ccccc2C(=O)C1c1ccccc1,2.1%
4,COCCCOc1cc(C[C@@H](C[C@H](N)[C@@H](O)C[C@H](C(=O)NCC(C)(C)C(N)=O)C(C)C)C(C)C)ccc1OC,-4.7%
5,Cc1onc(-c2ccccc2Cl)c1C(=O)N[C@@H]1C(=O)N2[C@@H]1SC(C)(C)[C@@H]2C(=O)O,-1%
6,Cc1cccc(C(=O)O)c1O,1.9%
7,CCCCCCCCCCCCCCCCCCOCC(O)CO (configuration not stated),30.1% (active)
8,CCN(CC)CCNC(=O)COc1ccc(OC)cc1,2.1%
9,CN1CCOC(c2ccccc2)c2ccccc2C1 (configuration not stated),4%
10,CCCCC(=O)O[C@]1(C(=O)CO)[C@@H](C)C[C@H]2[C@@H]3CCC4=CC(=O)C=C[C@]4(C)[C@@]3(F)[C@@H](O)C[C@@]21C,8.1%
11,C[n+]1c2cc(N)ccc2cc2ccc(N)cc21 (tested in a mixture with another compound),5.7%
12,CCC(C)n1ncn(-c2ccc(N3CCN(c4ccc(OC[C@H]5CO[C@](Cn6cncn6)(c6ccc(Cl)cc6Cl)O5)cc4)CC3)cc2)c1=O (some centres not stated),2.2%
13,O=c1[nH]cnc2c1ncn2[C@@H]1O[C@H](CO)[C@@H](O)[C@H]1O,0.9%
14,CCN(CCCc1ccccc1)CCCc1ccccc1,2.7%
15,CN1CCN(c2cc3c(cc2F)c(=O)c(C(=O)O)cn3-c2ccc(F)cc2)CC1,0.1%
16,C/C=C1\[C@H]2C=C(C)C[C@]1(N)c1ccc(=O)[nH]c1C2,3.9%
17,COc1ccccc1OCC(O)CO (configuration not stated),1.3%
18,CC1=C(C)C(=O)C(C(CCCCCC(=O)O)c2ccccc2)=C(C)C1=O (configuration not stated),4%
19,NS(=O)(=O)c1cc2c(cc1Cl)NC(C(Cl)Cl)NS2(=O)=O (configuration not stated),0.9%

row,SMILES,GLP1 secretion stimulation
1,C[C@@H]1CN(c2c(F)c(F)c3c(=O)c(C(=O)O)cn(C4CC4)c3c2F)C[C@H](C)N1,-0.3%
2,O=C(O)c1ccccc1Nc1cccc(C(F)(F)F)c1,9.5%
3,CCCc1ncc(C[n+]2ccccc2C)c(N)n1,0.7%
4,O=C(O)/C=C(\CC(=O)O)C(=O)O,3.5%
5,Cc1nc2n(c(=O)c1CCN1CCC(c3noc4cc(F)ccc34)CC1)CCC[C@H]2O,-0.7%
6,NC(N)=NCCN1CCCCCCC1,-0.1%
7,Cc1cc(=O)n(-c2ccccc2)n1C,0.4%
8,C[N+]1(C)[C@@H]2CC(OC(=O)[C@H](CO)c3ccccc3)C[C@H]1[C@@H]1O[C@@H]12 (some centres not stated),-2.3%
9,CC(C)NC[C@@H](O)COc1cccc2ccccc12,3.3%
10,Cc1c(C(=O)O)c(O)cc2c1C(=O)c1c(O)c([C@@H]3O[C@H](CO)[C@@H](O)[C@H](O)[C@H]3O)c(O)c(O)c1C2=O,-1.7%
11,CO[C@H]1C=CO[C@@]2(C)Oc3c(C)c(O)c4c(O)c(c(/C=N/N5CCN(C)CC5)c(O)c4c3C2=O)NC(=O)/C(C)=C\C=C[C@H](C)[C@H](O)[C@@H](C)[C@@H](O)[C@@H](C)[C@H](OC(C)=O)[C@@H]1C,-1.8%
12,NC(CS)C(=O)O (configuration not stated),-1.7%
13,Cc1nc(-c2ccc(OCC(C)C)c(C#N)c2)sc1C(=O)O,4.1%
14,Oc1cccc2[nH]ccc12,-2.4%
15,CCCCCCCCCCCCCCCCC(C(=O)O)C(O)(CC(=O)O)C(=O)O (configuration not stated),-2.9%
16,C#CCN[C@@H]1CCc2ccccc21,0%
17,Cc1c[nH]c2ccccc12,-1.7%
18,CC(=O)Oc1c(C)c(C)c2c(c1C)CC[C@@](C)(CCC[C@H](C)CCC[C@H](C)CCCC(C)C)O2,1.2%
